From PubChem BioAssay AID720630 (Broad Institute, 2013)
Results filed as inconclusive are left out. Activity calls are given as the source filed them. No rule for the calls is given here.

Experiment: HUVEC apoptotic caspase activation, HRAS target ID – cell-based, multiple timepoints, luminescence, dry powder, mechanism study for HRAS target identification, dose response (AID 720630)
Settings: HUVEC apoptosis, caspase-3/7 luminescence; for caspase activation: at 35 µM (top of the series)
[1] = measured here: max caspase activation timepoint 1, at 0.001 µM, test 1, stronger effect = higher value

| SMILES | caspase activation | max activity [1] [%] | max activity (measured here: max caspase activation timepoint 2, at 1 µM, test 2, stronger effect = higher value) [%] | max activity (measured here: max caspase activation timepoint 3, at 0.008 µM, test 3, stronger effect = higher value) [%] | max activity (measured here: max caspase activation timepoint 2, at 16 µM, test 2, stronger effect = higher value) [%] | max activity (measured here: max caspase activation timepoint 3, at 4.2 µM, test 3, stronger effect = higher value) [%] |
| --- | --- | --- | --- | --- | --- | --- |
| Cc1onc(C(=O)N2CCN(C(c3ccc(Cl)cc3)c3ccc(Cl)cc3)CC2)c1[N+](=O)[O-] | -6.38% (inactive) | -21.9 | -18.4 | -32.1 |  |  |
| CCC(=O)N(c1ccc(OC)c(Cl)c1)C(C(=O)NCCc1ccccc1)c1cccs1 (stereo not drawn) | 8.9% (inactive) | -18.6 |  |  | -23.7 | -13.9 |
